A549 viability: Nrf2 qHTS screen for inhibitors: counterscreen for cytotoxicity | A549 ARE-Fluc cells, CellTiter-Fluor viability, 18-24 h | Potency, µM (doses to about 46 µM), for the others: top-dose activity change, negative = cytotoxicity, actives largely listed as inhibitors | 0.16% of 390,000 active | AID 504648, 2011; note: % is set by controls: 0 for no effect and ±100 for the full control effect
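Cytotoxicity counterscreen: CellTiter-Fluor fluorescence was measured in A549 ARE_Fluc cells after 18-24 h of compound exposure in a concentration series. The subsequent BugLite luminescent read reports ARE-luciferase activity.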
ATXN viability: Viability Counterscreen for Primary qHTS for Inhibitors of ATXN expression; Potency, µM (top dose mostly 56.7 µM), actives largely listed as cytotoxic; 0.49% of 400,000 active; AID 651635, 2014; S2 cells (HEK-293 line with an ATXN2-luciferase reporter) viability, CellTiter-Fluor protease fluorescence, 24 h; note: nearly all actives have a fitted effect of over 40% in size
ATXN2 expr inh: Primary qHTS for Inhibitors of ATXN expression; Potency, µM (highest dose often 57 µM), for the others: at the highest dose activity change, negative = inhibition, hits mostly inhibitors; AID 1745845, 2022; 0.72% of 360,000 active; HEK-293 ATXN2-luciferase reporter, luminescence, 24 h; note: % is set by controls: 0 for no effect and ±100 for the full control effect; nearly all actives have a fitted effect of over 55% in size
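ATXN2-luciferase reporter cells (luciferase flanked by upstream and downstream ATXN2 gene portions) were treated 24 h at 37 °C with compounds at up to 57 uM. SteadyGlo luminescence gave expression; GF-AFC fluorescence gave viability.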
Nrf2 ARE act: qHTS of Nrf2 Activators; Potency, µM (highest dose often 46.1 µM), inactives show top-dose activation, most hits filed as activators; 0.31% of 410,000 active; AREc32 ARE-luciferase reporter (MCF7-derived line), luminescence, 24 h; note: % of control where 0% means no effect; nearly all actives have a fitted effect of over 65% in size
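AREc32 cells carrying an ARE-driven firefly luciferase reporter were seeded at 1000 cells/well in OPTI-MEM with 5% FBS, then exposed to compound for 24 hr at 37 deg C. Luminescence was read with Steady-Glo after 30 min at RT.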
Nrf2 inh: Nrf2 qHTS screen for inhibitors; A549 ARE-Fluc reporter, luciferase luminescence, 18-24 h; 2.1% of 360,000 active; Potency, µM (top dose mostly 46 µM), inactives show at the top dose activity change, negative = inhibition, hits mostly inhibitors; note: % is set by controls: 0 for no effect and ±100 for the full control effect; nearly all actives have a fitted effect of over 60% in size
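A549 ARE_Fluc cells (5000/well, 5% FBS OPTI-MEM) pre-incubated 2 h, then treated with compounds 18-24 h at 37C/5% CO2 in concentration-response. CellTiter-Fluor viability read first; BugLite luciferase luminescence after 15 min at room temperature gives Nrf2 activity.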
Numbers without * were called inactive; i = inactive; ? = inconclusive; / = not tested or not shown; ! = a repeat was not active; [ ] = remark or other dose. In the library only some 2.9% were active in any assay of this set; here they are far more common. Calls come from the whole dose curve; as a rule, active = well fitted curve in the direction sought with a large enough effect; inconclusive = small, poorly fitted or top-dose-only effect, or another doubt; inactive = no such curve, though single readings can be large; an effect the other way counts as inactive or inconclusive. Potency is the fitted concentration of half-maximal effect.

SMILES	A549 viability	ATXN viability	ATXN2 expr inh	Nrf2 ARE act	Nrf2 inh
COc1ccc(/C=C/C(=O)NCC(=O)N/N=C/c2cc(Br)ccc2OCc2ccccc2)cc1	-18.6%	15.8µM*	-33.2%	3.0%	/
CCN1C(C(=O)c2ccccc2)=C(OC(=O)c2ccc(Cl)cc2)c2ccccc2S1(=O)=O	?	/	/	-0.9%	20.6µM*
O=C(O)/C=C/C(=O)N1N=C(c2ccco2)CC1c1ccco1 (stereo unspecified)	-1.5%	i	16.3%	30.2%	0.9%
COc1ccccc1/C=C/C(=O)OCC(=O)Nc1ccc(Cl)cn1	?	i	25.1µM*	1.7%	?
COc1ccc(C(=O)N(Cc2ccccc2)Cc2ccc(OC)c(COc3ccc(NC(C)=O)cc3)c2)cc1	-2.8%	/	/	/	?
CCCCN1C(=O)/C(=C/C=C2\Oc3ccccc3N2CC)SC1=S	?	?	-12.6%[11.3 µM]	-0.4%	-9.7%
COc1cccc(-c2cc3nc(-c4ccccc4)cc(N4CCCC(O)C4)n3n2)c1 (stereo unspecified)	-4.3%	i	/	-1.2%	?
CN1CCN(C(=O)CCN2C(=O)/C(=C\c3ccc(Cl)cc3Cl)SC2=S)CC1	7.31µM*	?	3.1%	12.6µM*	?
CNc1snc(C)c1C(=O)OCC(=O)c1cc(F)ccc1OC	-8.2%	i	-13.3%	?	11.6µM*
O=C1C(=Cc2ccco2)CCCC1=Cc1ccco1	0.5%	i	59.1%	3.16µM*	3.5%
Cc1ccc(C(=O)NCCn2cc(SCC(=O)Nc3cc(C)on3)c3ccccc32)cc1	3.6%	i	28.2%	-0.6%	?
C[C@H]1CN([C@@H](C)CO)S(=O)(=O)c2ccc(C#CC3CC3)cc2O[C@H]1CN(C)C(=O)c1cccnc1	/	i	2.1%	-0.5%	/
CC(=O)NC(c1ccc(Cl)cc1Cl)c1ccc2cccnc2c1O (stereo unspecified)	-18.0%	?	?	0.0%	?
CCCCCCCCNC(=S)NCCN1CCCCC1	7.8%	25.1µM*	/	-2.0%	-10.0%
CN1C/C(=C/c2cccnc2)C(=O)/C(=C/c2cccnc2)C1	0.1%	?	20µM*	?	10.0%
c1ccc(OCCNc2nc(NCC3CC3)nc3cc(-c4ccccc4)sc23)cc1	/	15.8µM*	?	-0.8%	/
O=C(Nc1ccccn1)C1CCN(C(=O)Nc2ccccc2)CC1	1.4%	i	0.3%	3.1%	-7.8%
CN(C)CCCN1c2ccccc2Sc2ccc(Cl)cc21	-9.2%	i	20µM*!	3.0%	4.2%
COc1ccc(S(=O)(=O)n2nc(OC(=O)c3ccccc3)cc2N)cc1	-1.7%	i	-29.6%	0.2%	-10.4%
O=[N+]([O-])c1ccc(N2CCCCC2)cc1SCCO	-4.3%	i	-32.0%	-0.9%	4.8%
COc1ccccc1CC(=O)Nc1cc(OC)c(NC(=O)c2ccccc2)cc1OC	-17.5%	i	-14.4%	15.7%	14.6µM*
c1ccc(-c2ccccc2-c2nc(-c3ccncc3)no2)cc1	12.0%	i	-4.5%	3.2%	-14.8%
CCc1ccccc1NC(=O)CCS(=O)(=O)c1ccc2c(c1)CCCN2C(C)=O	-1.0%	i	31.3%	-0.1%	10.1%
O=C(Oc1c(CN2CCOCC2)cc(Cl)c2cccnc12)c1ccc(F)cc1	/	?	?	2.2%	23.1µM*
Cc1nn(-c2ccccc2)cc1C(c1c(N)[nH]c(=S)[nH]c1=O)c1c(N)[nH]c(=S)[nH]c1=O	11.9%	i	-30.3%	0.1%	1.4%
SMILES	A549 viability	ATXN viability	ATXN2 expr inh	Nrf2 ARE act	Nrf2 inh
CCOC(=O)C1(C)CCCN(C(=O)c2c(F)cccc2F)C1 (stereo unspecified)	/	i	7.0%	0.5%	/
O=C(NC1CCCCC1)C(c1ccc2ncccc2c1)N(Cc1ccccc1)C(=O)c1cccs1 (stereo unspecified)	-26.5%	?	-14.9%	2.6%	18.4µM*
N#Cc1ccccc1NC1=CC(=O)CCC1	-0.4%	i	-3.9%	-0.7%	/
CCc1ccc(Nc2nc3ccccc3nc2NS(=O)(=O)c2ccccc2)cc1	-17.3%	i	6.0%	0.4%	23.1µM*
O=C(NC(=S)Nc1cc(C(F)(F)F)ccc1Cl)c1ccccc1	4.0%	i	-5.4%	3.16µM*	?
NS(=O)(=O)c1ccccc1	-1.6%	i	4.7%	-0.1%	7.6%
Clc1ccccc1-c1nc(-c2ccncc2)no1	-6.6%	?	81.0%	11.2µM*	?
Cc1ccccc1-n1nc(CSc2nc3ccccc3[nH]2)c(-c2ccccc2)c1N	-27.3%	i	-5.8%	-0.2%	23.1µM*
Cc1ccc(OCC(=O)c2cc(C)n(Cc3cccs3)c2C)c([N+](=O)[O-])n1	-5.8%	i	?	0.3%	11.6µM*
CCN(CC)Cc1c(-c2ccccc2)[nH]c2ccc(C)cc2c1=O	-16.9%	i	-10.9%	-0.5%	8.7%
N#Cc1nc(Nc2cc(F)cc(F)c2)c2ncn(CC(F)F)c2n1	-3.6%	?	-16.5%	12.9%	?
COC(=O)[C@@]1(Cc2ccccc2)[C@@H]2C(=CC(=O)[C@H]2CC(=O)C(=O)N(C)C)CN1C(=O)c1ccccc1	?	20µM*	28.2µM*	-1.9%	?
C=CC[C@@H](CC(=O)N[C@H](CO)Cc1ccccc1)C(=O)N[C@H](COC(=O)[C@@H](CC=C)CC(=O)OC(C)(C)C)Cc1c[nH]c2ccccc12	11.6µM*	?	?	-4.4%	20.6µM*
O=C(Cc1n[nH]c(=O)[nH]c1=O)N/N=C/c1c(O)ccc2ccccc12	-1.8%	i	-16.4%	-0.4%	7.7%
CC(NC(=O)CN1C(=O)NC(Cc2ccccc2)(Cc2ccccc2)C1=O)C12CC3CC(CC(C3)C1)C2 (stereo unspecified)	?	?	?	-0.6%	25.9µM*
O=[N+]([O-])c1ccc(N=NN(CCO)CCO)cc1	?	i	/	-0.1%	2.2%
COc1cccc(C(=O)COc2cccc(NC(=O)c3cccc([N+](=O)[O-])c3)c2)c1	-18.3%	?	?	0.4%	18.4µM*
CCCCCCn1cc(CN2CC(N3CCN(CCO)CC3)CS2(=O)=O)nn1 (stereo unspecified)	/	i	21.9%	0.0%	/
COc1cnn(-c2cccc(C)c2)c(=O)c1Cl	0.9%	i	8.2%	7.6%	12.5%
O=C1S/C(=C\C=C\c2ccco2)C(=O)N1c1ccc(O)cc1	?	i	45.6%	?	12.0%
Cc1noc(C)c1-c1ccc2ncnc(NC(C)c3ccccc3)c2c1 (stereo unspecified)	6.3%	/	/	/	23.1µM*
O=C(O)C1CCN(C(=O)c2cccc3ccccc23)CC1	-5.6%	i	24.7%	0.4%	21.1%
CCC(=O)NC(=S)Nc1ccc(NC(=O)COc2ccc(Cl)cc2Cl)cc1	2.2%	?	3.4%	5.1%	-19.4%
Cc1cc(C(=O)CN2C(=O)C(=O)N(C3CCCC3)C2=O)c(C)n1CCc1ccc(F)cc1	-2.4%	i	-20.1%	-0.1%	?
